Screening results as filed in PubChem.
A selection: hits, their analogues and other compounds. The true share with any hit is near 3.8%.
Nrf2 block: inhibitors of Nrf2 signaling; A549 ARE-Fluc reporter, luciferase luminescence, 18-24 h; Potency, µM (highest dose often 46 µM), for the others: top-dose activity change, negative = inhibition, usual class: inhibitors; 360,000 tested, 2.1% active; AID 504444; further: on the % scale 0 is the no-effect control and ±100 the full control effect; nearly all actives have a fitted effect of over 60% in size
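Concentration-response testing used A549 ARE_Fluc cells at 5000 cells/well. Following an 18-24 h compound incubation, viability was read by fluorescence (Ex 405/Em 525) and luciferase output by luminescence.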
A549 tox: kills or reduces viability of A549 cells in Nrf2 counter-screen. A549 ARE-Fluc cells, CellTiter-Fluor viability, 18-24 h. 390,000 tested, 0.16% active. AID 504648. Potency, µM (doses to about 46 µM), without a hit: top-dose activity change, negative = cytotoxicity, actives largely listed as inhibitors; further: on the % scale 0 is the no-effect control and ±100 the full control effect
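A549 ARE-Fluc cells in 5% FBS OPTI-MEM, 5000 cells/well, rested 2 h then exposed to compounds in concentration-response for 18-24 h at 37 °C. Viability by CellTiter-Fluor fluorescence (Ex 405/Em 525) after 30 min; luciferase luminescence (BugLite, 15 min, RT) read afterwards.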
IDH1 R132H inh: human IDH1 R132H inhibition. Potency, µM (top dose mostly 76.6 µM), inactives show at the highest dose activity change, negative = inhibition, hits mostly inhibitors. O75874. AID 602179. IDH1-R132H enzyme, NADPH consumption, diaphorase/resazurin fluorescence. 390,000 tested, 0.093% active; further: on the % scale 0 is the no-effect control and ±100 the full control effect; nearly all actives have a fitted effect of over 65% in size
Target sequence (O75874 whole entry R132H, stated change not applied): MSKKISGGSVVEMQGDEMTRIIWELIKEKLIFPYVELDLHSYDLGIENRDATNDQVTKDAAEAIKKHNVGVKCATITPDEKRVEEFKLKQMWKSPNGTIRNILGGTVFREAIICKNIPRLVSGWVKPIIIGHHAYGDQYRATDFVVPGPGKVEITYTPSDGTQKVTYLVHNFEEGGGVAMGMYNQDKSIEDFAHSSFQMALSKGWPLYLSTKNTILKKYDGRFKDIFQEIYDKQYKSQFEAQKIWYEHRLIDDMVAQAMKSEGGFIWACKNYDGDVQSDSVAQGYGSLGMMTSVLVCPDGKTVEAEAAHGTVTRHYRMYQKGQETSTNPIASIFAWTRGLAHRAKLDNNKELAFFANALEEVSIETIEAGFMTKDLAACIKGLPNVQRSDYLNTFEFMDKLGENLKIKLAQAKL
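IDH1-R132H (0.5 ug/mL dispensed) in pH 7.5 Tris buffer was preincubated 30 min with compound, then given a substrate mix of 0.016 mM NADPH and 2 mM alpha-KG for 80 min at room temperature; remaining NADPH was read by diaphorase/resazurin fluorescence.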
Nrf2 activator: activates Nrf2 signaling; Potency, µM (titrated, usually from 46.1 µM), without a hit: top-dose activation, most hits filed as activators; AREc32 ARE-luciferase reporter (MCF7-derived line), luminescence, 24 h; 410,000 tested, 0.31% active; further: % of control where 0% means no effect; nearly all actives have a fitted effect of over 65% in size
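Cells of the AREc32 ARE-luciferase line are plated in OPTI-MEM containing 5% FBS and left overnight at 37 deg C. Compounds are pinned in, incubation continues 24 hr, and firefly luciferase signal is then measured.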
ELG1 repair inh: ELG1-dependent DNA repair inhibition. HEK293T ELG1-luciferase reporter, luminescence, 16 h; DNA damage induced by 5-fluorouridine. Potency, µM (doses to about 46.1 µM), without a hit: at the top dose activity change, negative = inhibition, actives largely listed as inhibitors. 330,000 tested, 2.3% active; further: on the % scale 0 is the no-effect control and ±100 the full control effect; nearly all actives have a fitted effect of over 55% in size
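Luminescence from the luciferase reporter, measured 30 min after ONE-Glo reagent at room temperature, was the read-out. Beforehand, 2,000 cells per well were exposed for 16 hr at 37 °C to 5-fluorouridine together with compound or vehicle.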
* = called active by the depositor. The call rests on the fitted dose curve; in most records, active means well fitted curve in the direction sought with a large enough effect; inconclusive means small, poorly fitted or top-dose-only effect, or another doubt; inactive means no such curve, though single readings can be large; an effect the other way counts as inactive or inconclusive. Potency means the concentration at half of the fitted maximal effect.

Screening CN(C)c1ccc(C(=O)C=Cc2ccc([N+](=O)[O-])cc2)cc1 returned IDH1 R132H inh -9.7% and Nrf2 activator 0.0%.
Screening CCCNc1nc2c(c(=O)n(C)c(=O)n2C)n1CCc1ccccc1 returned Nrf2 block 4.11µM*, A549 tox -17.7%, IDH1 R132H inh -0.4%, Nrf2 activator 0.1% and ELG1 repair inh inconclusive.
`COC(=O)c1cc(S(=O)(=O)N2CCN(c3cccc(Cl)c3)CC2)c[nH]1` gave Nrf2 block inconclusive, A549 tox -5.6%, IDH1 R132H inh 7.1%, Nrf2 activator -0.3% and ELG1 repair inh 19.1%.
CN(C)c1nc(OCCNC(=O)COc2ccc(Cl)cc2Cl)nc(N(C)C)n1 was read as Nrf2 block inconclusive, A549 tox -9.9%, IDH1 R132H inh 0.7%, Nrf2 activator -0.8% and ELG1 repair inh 20.6µM*.
Cc1nc(-c2ccc(S(=O)(=O)N3CCN(Cc4ccccc4)CC3)s2)cs1 was read as Nrf2 block 16.4µM*, A549 tox 3.3%, IDH1 R132H inh -3.2%, Nrf2 activator -0.1% and ELG1 repair inh inconclusive.
CCN(c1ccccc1)S(=O)(=O)c1ccc(Cl)c(NC(=O)CNCc2ccccc2OC)c1 was read as Nrf2 block inconclusive, A549 tox -1.4%, IDH1 R132H inh -3.2%, Nrf2 activator 1.1% and ELG1 repair inh 18.3µM*.
Screening O=C(Nc1ccncc1)c1cccc(S(=O)(=O)N2CCOCC2)c1 returned Nrf2 block -19.2%, A549 tox -4.5%, IDH1 R132H inh 2.2%, Nrf2 activator -0.3% and ELG1 repair inh -5.2%.
`Cc1c([N+](=O)[O-])cc(C(=O)Nc2ccc(Cc3ccncc3)cc2)cc1[N+](=O)[O-]` gave Nrf2 block inconclusive, A549 tox -11.3%, IDH1 R132H inh -4.3%, Nrf2 activator -0.8% and ELG1 repair inh 10.3µM*.
For COc1cc(C(=O)Nc2ccc3oc(-c4cccnc4)nc3c2)cc(OC)c1OC the results were Nrf2 block inconclusive, A549 tox -2.3%, IDH1 R132H inh 1.5%, Nrf2 activator 0.1% and ELG1 repair inh 23.1µM*.
Screening CCc1cccc(C)c1NC(=O)COC(=O)c1c2c(nc3ccccc13)/C(=C\c1cccs1)CCC2 returned Nrf2 block -3.9%, A549 tox -0.3%, IDH1 R132H inh 4.6%, Nrf2 activator 0.2% and ELG1 repair inh 14.6µM*.
For S=C(Nc1ccc(Cl)c(Cl)c1)N1CCN(c2ccccn2)CC1 the results were Nrf2 block 5.6%, A549 tox -0.5%, IDH1 R132H inh -1.6%, Nrf2 activator 4.8% and ELG1 repair inh -4.3%.
COc1cccc(NC(=O)c2sc(NC(=O)c3ccncc3)nc2C)c1 was read as Nrf2 block 11.6µM*, A549 tox 0.1%, IDH1 R132H inh 2.0%, Nrf2 activator -0.5% and ELG1 repair inh -23.9%.
`COc1ccc(NC(=O)/C(Cl)=C(/Cl)S(=O)Cc2ccccc2Cl)cn1` (stereo not drawn) gave Nrf2 block -134.8%, A549 tox 14.6µM*, IDH1 R132H inh -2.3%, Nrf2 activator -2.9% and ELG1 repair inh 14.6µM*.
`CC1CC=CC2C1C(=O)N(Cc1ccccc1)C2c1ccc(-c2cc3ccccc3s2)cc1F` (stereo not drawn) gave Nrf2 block inconclusive and A549 tox 7.0%.
`Cc1c(CC(=O)N2CCN(C(=O)C3COc4ccccc4O3)CC2)c(=O)oc2cc(O)c(Cl)cc12` (stereo not drawn) gave Nrf2 block 23.1µM*, A549 tox 1.0%, IDH1 R132H inh -2.8%, Nrf2 activator 0.0% and ELG1 repair inh inconclusive.
COc1cc(-c2nnc(-c3ccccc3)o2)cc(OC)c1OC was read as Nrf2 block -4.3%, A549 tox 1.4%, IDH1 R132H inh 6.1%, Nrf2 activator 5.8% and ELG1 repair inh 23.1µM*.
Cc1ccc(NC(=S)N(CCCN(C)C)Cc2cc3cc4c(cc3[nH]c2=O)OCO4)cc1 was read as Nrf2 block -0.5%, A549 tox 1.0%, IDH1 R132H inh 1.6%, Nrf2 activator -0.4% and ELG1 repair inh 14.0%.
Screening c1ccc(-c2nc(NCc3cccnc3)c3ccccc3n2)cc1 returned Nrf2 block inconclusive, A549 tox -14.3%, IDH1 R132H inh -3.0%, Nrf2 activator 0.2% and ELG1 repair inh inconclusive.
For COc1ccc(-c2cnnn2-c2ccc(NC(=O)/C=C/c3ccc(OC)c(OC)c3)cc2)cc1 the results were Nrf2 block inconclusive, A549 tox 2.5%, IDH1 R132H inh -6.6%, Nrf2 activator 1.0% and ELG1 repair inh 5.8µM*.
For Cc1ccccc1C(=O)Nc1ccc2c(C#N)c3nc4ccccc4nc3n2c1 the results were Nrf2 block inconclusive, A549 tox inconclusive, IDH1 R132H inh -1.6%, Nrf2 activator 0.3% and ELG1 repair inh 18.4µM*.
COc1ccccc1/C=N\Nc1ccccc1[N+](=O)[O-] was read as Nrf2 block inconclusive, A549 tox -12.1%, IDH1 R132H inh 5.7%, Nrf2 activator inconclusive and ELG1 repair inh inconclusive.
CC(=O)Nc1ccc2c(CSc3nnc(-c4cccnc4)n3-c3ccc(C)cc3C)cc(=O)oc2c1 was read as Nrf2 block inconclusive, A549 tox 1.2%, IDH1 R132H inh -8.7%, Nrf2 activator 0.0% and ELG1 repair inh 9.2µM*.
For CCOc1ccc(CNCc2c(C(=O)O)n(Cc3ccc(OC)cc3)c3ccccc23)cc1 the results were Nrf2 block inconclusive, A549 tox inconclusive, IDH1 R132H inh -6.4% and Nrf2 activator -0.6%.
`CCOC(=O)c1c2c3c(cccc3[nH]c1=O)C(=O)c1ccccc1-2` gave Nrf2 block 3.8%, A549 tox -0.5%, IDH1 R132H inh -0.6%, Nrf2 activator 0.7% and ELG1 repair inh 1.5%.
Screening CC(=O)c1ccc(NC(=O)c2cc(S(=O)(=O)N3CCOCC3)ccc2C)cc1 returned Nrf2 block 15.4%, A549 tox 0.9%, IDH1 R132H inh 11.6%, Nrf2 activator 0.2% and ELG1 repair inh -8.1%.
Screening O=C1NC2c3c(I)sc(I)c3C(=O)C2O1 (stereo not drawn) returned Nrf2 block inconclusive, A549 tox -8.0%, IDH1 R132H inh 9.7% and Nrf2 activator 11.2µM*.
Screening O=C(Nc1ccncc1)c1cccc(S(=O)(=O)N2CCCC2)c1 returned Nrf2 block 8.2µM*, A549 tox -18.8%, IDH1 R132H inh 0.6%, Nrf2 activator 0.2% and ELG1 repair inh -3.5%.
